According to PubChem BioAssay (Tox21):
Inconclusive results are not listed. Where a call stands in place of a potency, no number is given. Active and inactive are the calls of the source. The call rests on the fitted dose curve; in most records, active means well fitted activation curve with a large enough effect in the repeat runs; inconclusive means weak or mixed curves, or effect the other way; inactive means no such curve, though single readings can be large or run the other way.

assay: qHTS assay to identify small molecule agonists of the retinoic acid receptor (RAR) signaling pathway (AID 1159553); conditions: C3RL4 RARE luciferase reporter, agonist, 6 h; activation: at 73.3 µM (top of the series) unless noted
Description: National Center for Advancing Translational Sciences [NCATS] NIH Chemical Genomics Center [NCGC] U.S. Environmental Protection Agency [EPA] National Institutes of Environmental Health Sciences [NIEHS] National Toxicology Program [NTP] Assay overview: All-trans Retinoic acid (atRA) is the potent natural metabolite of retinol and plays an important role in normal embryonic development and maintenance of cellular phenotype in adult animals. atRA is the activating ligand for the retinoic acid receptors (RARs) which form heterodimers with retinoid X receptors (RXRs) on the retinoic acid response element (RARE). Through activation of the RAR/RXRs nuclear receptors, atRA regulates the transcription of a large number of protein-coding genes and regulatory RNAs. Intracellular levels of atRA are controlled by the retinol signaling pathway (RSP) that regulates the biosynthesis and catabolism of atRA to maintain physiological levels. Chemicals that interfere with the RSP can cause abnormal intracellular levels of atRA and therefore are potential developmental toxicants. To assess compounds for the potential adverse effect on embryonic development through interfering with retinol signaling, a cell-based RARE luciferase reporter gene assay was used. C3RL4 cell line (OARSA/CFSAN/FDA, Laurel, MD) was used to screen Tox21 10K compound library for identifying activators of the RSP.
Assay Protocol Summary: C3RL4 cells were seeded at 1,000/well in 5 uL of assay medium into white solid 1,536-well tissue culture plates (Greiner Bio-One North America Inc. Monroe, NC) using a Multidrop Combi (Thermo Scientific, Waltham, MA) dispenser. After incubation at 37 C and 5% CO2 for an overnight, 23 nL of compounds dissolved in DMSO, positive control or DMSO only were transferred by a Pintool station (Kalypsys, San Diego, CA). After 6 hr incubation at 37 C and 5% CO2, 5 uL of Amplite Luciferase reagent (AAT Bioquest Inc. Sunnyvale, CA) was added to each assay plate using a Flying Reagent Dispenser (FRD) (Aurora Discovery, San Diego, CA). Luminescence was quantified on a ViewLux plate reader (PerkinElmer, Waltham, MA) after 30 min incubation at room temperature.
Potency means the concentration at half of the fitted maximal effect.

| SMILES | Potency | activation |
| --- | --- | --- |
| Clc1ccccc1Cl | inactive |  |
| O=c1n(Cl)c(=O)n(Cl)c(=O)n1Cl | inactive |  |
| NCCc1ccc(O)cc1 | inactive |  |
| CCCCN(CC)C(=O)SCCC | inactive |  |
| NCC(O)c1ccc(O)cc1 (stereo not given) | inactive |  |
| C#CCN(C)[C@H](C)Cc1ccccc1 | inactive |  |
| CCCCOC(=O)c1ccccc1C(=O)OCCCC | inactive |  |
| CC(C)N1C(=O)c2ccccc2NS1(=O)=O | inactive |  |
| CCc1cccc(C)c1N(C(=O)CCl)C(C)COC (stereo not given) | inactive |  |
| C1CC2OC2CC1C1CO1 (stereo not given) | inactive |  |
| Cc1ccc(N)cc1Cl | inactive |  |
| CC(C#N)CCC#N (stereo not given) | inactive |  |
| c1ccc2c(c1)Oc1ccccc1O2 | inactive |  |
| CNC(=O)Oc1ccccc1OC(C)C | inactive |  |
| O=C(NC(=O)c1c(F)cccc1F)Nc1cc(Cl)c(OC(F)(F)C(F)C(F)(F)F)cc1Cl (stereo not given) | inactive |  |
| Nc1ccc(Br)cc1 |  | 11.1% (inactive) |
| CCNc1nc(NC(C)(C)C)nc(SC)n1 |  | -6.75% (inactive) |
| OCCN(CCO)CCO | inactive |  |
| CC(C)OC(=O)Nc1cccc(Cl)c1 | 6.11 µM (active) |  |
| CCC(C)(CC)c1cc(NC(=O)c2c(OC)cccc2OC)on1 | inactive |  |

| SMILES | Potency | activation |
| --- | --- | --- |
| CCOC(=O)c1ccccc1C(=O)OCC | inactive |  |
| CC(C)C1(C)N=C(c2nc3ccccc3cc2C(=O)O)NC1=O (stereo not given) | inactive |  |
| OC(O)C(Cl)(Cl)Cl | inactive |  |
| CC(=O)C=C(C)C | inactive |  |
| [O-][Cl+2]([O-])O |  | -0.679% (inactive) |
| CCCCCCCCCl |  | -0.05% [at 94.8 µM] (inactive) |
| Cc1ccc([N+](=O)[O-])cc1C | inactive |  |
| CC(Br)C(=O)O (stereo not given) |  | -2.56% [at 94.8 µM] (inactive) |
| CC(Oc1ccc(Cl)cc1Cl)C(=O)O (stereo not given) | inactive |  |
| CN(C)N=O | inactive |  |
| CON(C)C(=O)Nc1ccc(Cl)c(Cl)c1 | 24.3 µM (active) |  |
| COP(N)(=O)SC (stereo not given) |  | 1.65% (inactive) |
| CC(C)=C[C@@H]1[C@@H](C(=O)OCc2coc(Cc3ccccc3)c2)C1(C)C | inactive |  |
| c1ccc(-c2ccccc2)cc1 |  | 0.327% (inactive) |
| CC(C)C#N | inactive |  |
| CCCC1COC(Cn2cncn2)(c2ccc(Cl)cc2Cl)O1 (stereo not given) | inactive |  |
| C1CN2CCN1CC2 | inactive |  |
| O=[N+]([O-])c1ccccc1 | inactive |  |
| CCOP(=S)(OCC)Oc1cnc2ccccc2n1 |  | -2.27% (inactive) |
| O=S(=O)(c1ccc(Cl)cc1)c1cc(Cl)c(Cl)cc1Cl |  | -11.4% (inactive) |
